Results on 9 compounds are retold here after PubChem BioAssay (EPA / NIEHS).

Records with an inconclusive call do not appear. Calls of active or inactive are those of the source. The calls were made as follows, unless noted: active = hit-call score of the fitted dose curve at least 0.9, where 1 is the maximum; inactive = score below 0.9.

The nature of assay [1]: BSK_LPS_PGE2: BioMAP Diversity Plus: LPS Assay for Prostaglandin E2 (PGE2) Biomarker Activity (AID 2283082). The note with it: primary human HUVEC with PBMC; actives raise or lower the signal. In short, it runs like this: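 Compounds were added to the LPS co-culture of endothelium and PBMC, and PGE2 was measured by ELISA after 24 h. Responses in either direction were fitted with DMSO as baseline.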

Read-out in assay [2]: Tissue Factor, F3 (gene 2152)
In words: BSK_LPS_TissueFactor: BioMAP Diversity Plus: LPS Assay for Tissue Factor Biomarker Activity (AID 2283084). Conditions: primary human HUVEC with PBMC; actives raise or lower the signal. The gist of the method: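 Compound was added to an endothelial cell/PBMC co-culture, and after 24 h tissue factor (CD142) was read by ELISA. Gain or loss of signal was fitted against a DMSO baseline, and parallel SRB staining (560 nm) tracked overt cytotoxicity.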

Read-out in assay [3]: Vascular cell adhesion molecule 1 (VCAM1), VCAM1 (gene 7412)
In words: BSK_LPS_VCAM1: BioMAP Diversity Plus: LPS Assay for Vascular cell adhesion molecule 1 (VCAM1) Biomarker Activity (AID 2283086). The note with it: primary human HUVEC with PBMC; actives raise or lower the signal. In short, it runs like this: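 Cells are dosed in an LPS-stimulated endothelial/mononuclear co-culture and, after 24 h, VCAM-1 is quantified by ELISA. Activity in either direction is fitted relative to the DMSO negative control.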

Read-out in assay [4]: CD38, CD38 (gene 952)
Description: BSK_SAg_CD38: BioMAP Diversity Plus: SAg Assay for CD38 Biomarker Activity (AID 2283087). The note with it: primary human HUVEC with PBMC; actives raise or lower the signal. In short, it runs like this: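 CD38 quantified by ELISA (fluorescence) in a superantigen-activated endothelial cell–PBMC co-culture at 24 h post-dose. Activity fitted in both directions relative to DMSO; parallel SRB and Alamar Blue cytotoxicity read-outs.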

Read-out in assay [5]: CD40, CD40 (gene 958)
Description: BSK_SAg_CD40: BioMAP Diversity Plus: SAg Assay for CD40 Biomarker Activity (AID 2283088). Conditions: primary human HUVEC with PBMC; actives raise or lower the signal. In short, it runs like this:
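CD40 is measured by fluorescence ELISA in an endothelial/PBMC primary human co-culture at 24 h post-dose. Fitting is bidirectional, DMSO baseline. Parallel SRB staining (560 nm) flags cytotoxicity.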

Read-out in assay [6]: CD69, CD69 (gene 969)
Description: BSK_SAg_CD69: BioMAP Diversity Plus: SAg Assay for CD69 Biomarker Activity (AID 2283089).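 As to AC50: cell surface CD69 protein quantified by ELISA with fluorescence detection.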 Conditions: primary human HUVEC with PBMC; actives raise or lower the signal. The gist of the method: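 Primary human vascular co-culture (umbilical vein endothelium with peripheral blood mononuclear cells) exposed to test chemical for 24 h. CD69 levels quantified by fluorescence ELISA; DMSO served as negative control for bidirectional fitting.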

Read-out in assay [7]: Monocyte Chemoattractant Protein-1 (MCP1), CCL2 (gene 6347)
In words: BSK_SAg_MCP1: BioMAP Diversity Plus: SAg Assay for Monocyte Chemoattractant Protein-1 (MCP1) Biomarker Activity (AID 2283090). The note with it: primary human HUVEC with PBMC; actives raise or lower the signal. The gist of the method:
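Values derive from bidirectional fitting of ELISA-measured MCP1 against DMSO controls. Readings were taken 24 h after dosing human vascular endothelial cells co-cultured with peripheral blood mononuclear cells under superantigen stimulation.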

Read-out in assay [8]: E-selectin (Homo sapiens) (UniProt P16581)
In words: BSK_SAg_Eselectin: BioMAP Diversity Plus: SAg Assay for Eselectin Biomarker Activity (AID 2283091). Conditions: primary human HUVEC with PBMC; actives raise or lower the signal. In short, it runs like this: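 Cell-surface E-selectin is read by ELISA at 24 h in the SAg co-culture of HUVEC and PBMC. Curves are fitted in both directions relative to DMSO. Parallel SRB total-protein staining tracks overt toxicity.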

Read-out in assay [9]: Monokine induced gamma interferon (MIG), CXCL9 (gene 4283)
Description: BSK_SAg_MIG: BioMAP Diversity Plus: SAg Assay for Monokine induced gamma interferon (MIG) Biomarker Activity (AID 2283092). The note with it: primary human HUVEC with PBMC; actives raise or lower the signal. The gist of the method:
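Endothelial cells and PBMC were co-cultured, exposed to test chemicals, and sampled 24 h later. MIG was measured by ELISA, and responses were fitted in both directions relative to DMSO.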

The nature of assay [10]: BSK_SAg_PBMCCytotoxicity: PBMC Cytotoxicity Assessment in the BioMAP Diversity Plus: SAg Assay (AID 2283093).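 Also: PBMC viability measured as Alamar Blue reduction fluorescence at 546/580 nm; fitted both ways against DMSO so a hit may be loss or gain of signal.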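 As to AC50: PBMC superantigen activated with SEB plus TSST-1 one hour after compound addition.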 Conditions: primary human HUVEC with PBMC. The gist of the method: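 Alamar Blue reduction (6 h, ex/em 546/580 nm) read after 90 h culture of PBMC pre-dosed 1 h then stimulated with SEB plus TSST-1, 20 ng/mL each. Gain or loss of signal fitted relative to DMSO.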

Read-out in assay [11]: Interleukin-8 (IL8), CXCL8 (gene 3576)
Description: BSK_SAg_IL8: BioMAP Diversity Plus: SAg Assay for Interleukin-8 (IL8) Biomarker Activity (AID 2283094). The note with it: primary human HUVEC with PBMC; actives raise or lower the signal. The gist of the method:
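Chemicals were dosed onto a human endothelial–PBMC co-culture, and IL-8 was quantified by ELISA after 24 h. Both increases and decreases were fitted relative to DMSO.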

Assay [12] can be described thus: BSK_SAg_Proliferation: Cell Proliferation Assessment in the BioMAP Diversity Plus: SAg Assay (AID 2283095).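 Also: relative cell number as total protein by SRB absorbance in sub-confluent culture.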 Conditions: primary human HUVEC with PBMC. The gist of the method: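 Absorbance of sulforhodamine B at 560 nm reports total protein in a human vascular endothelial/PBMC co-culture after 96 h chemical exposure. Gain or loss of signal is fitted in both directions against DMSO.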

The nature of assay [13]: BSK_SAg_SRB: Viability Assessment in the BioMAP Diversity Plus: SAg Assay (AID 2283096).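 Also: cells read one day after compound addition; hits may be either gain or loss of signal compared with DMSO.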 The note with it: primary human HUVEC with PBMC. The gist of the method:
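SRB absorbance at 560 nm served as the viability read-out. Cells (HUVEC plus peripheral blood mononuclear cells) were TCA-fixed and stained 24 h post-dosing; activity fitted in both directions against DMSO controls.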

Read-out in assay [14]: Tumor necrosis factor (Homo sapiens) (UniProt P01375)
In words: BSK_LPS_TNFa: BioMAP Diversity Plus: LPS Assay for Tumour Necrosis Factor alpha (TNFa) Biomarker Activity (AID 2283085).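 As to AC50: TNFa protein level quantified by ELISA in the co-culture.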 The note with it: primary human HUVEC with PBMC; actives raise or lower the signal. The gist of the method: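 Cells (umbilical vein endothelium plus peripheral blood mononuclear cells) were dosed with chemical, incubated 24 h, then TNFa was quantified by ELISA; values derive from bidirectional fitting with DMSO as baseline.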

Assay [15] has as its target human CYP2A6, CYP2A6 (gene 1548) (UniProt P11509). Description: NVS_ADME_hCYP2A6: NovaScreen (NVS) CYP450-related Enzyme Activity (ADME) Assay for human CYP2A6 (AID 2283099; active = hit-call score of the fitted dose curve at least 0.9, where 1 is the maximum). In short, it runs like this: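 Compounds screened at 10 uM (duplicate) and, if active, titrated to a 20 uM top concentration against insect-cell-expressed CYP2A6. Loss of fluorescent product signal after 0.5 h, relative to acetonitrile baseline, indicates inhibition.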

The target in assay [16] is human CYP1A1, CYP1A1 (gene 1543) (UniProt P04798). In words: NVS_ADME_hCYP1A1: NovaScreen (NVS) CYP450-related Enzyme Activity (ADME) Assay for human CYP1A1 (AID 2283100; active = hit-call score of the fitted dose curve at least 0.9, where 1 is the maximum). In short, it runs like this: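 Chemicals were first tested in duplicate at 10 uM, and those passing a 30% inhibition threshold were rerun as concentration series topping at 20 uM. Fluorescence read-out of recombinant enzyme turnover after 1 h, relative to acetonitrile.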
human CYP1A1, CYP1A1 (gene 1543), sequence (P04798 whole entry, looked up): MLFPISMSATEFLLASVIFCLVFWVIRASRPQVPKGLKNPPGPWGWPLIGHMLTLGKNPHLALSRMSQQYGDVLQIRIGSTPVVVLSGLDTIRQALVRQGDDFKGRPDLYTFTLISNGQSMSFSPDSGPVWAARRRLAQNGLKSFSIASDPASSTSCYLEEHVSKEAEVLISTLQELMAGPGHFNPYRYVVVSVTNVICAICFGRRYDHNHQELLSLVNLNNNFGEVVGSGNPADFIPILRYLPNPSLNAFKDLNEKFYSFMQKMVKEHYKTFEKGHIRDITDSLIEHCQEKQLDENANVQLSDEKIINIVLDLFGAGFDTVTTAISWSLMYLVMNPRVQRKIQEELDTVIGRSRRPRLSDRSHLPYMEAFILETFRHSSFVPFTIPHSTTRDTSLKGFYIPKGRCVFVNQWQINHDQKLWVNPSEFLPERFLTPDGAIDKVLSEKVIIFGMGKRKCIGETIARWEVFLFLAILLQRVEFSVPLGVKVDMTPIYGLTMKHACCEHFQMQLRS

Assay [17] has as its target human CYP2B6, CYP2B6 (gene 1555) (UniProt P20813). Description: NVS_ADME_hCYP2B6: NovaScreen (NVS) CYP450-related Enzyme Activity (ADME) Assay for human CYP2B6 (AID 2283101; active = hit-call score of the fitted dose curve at least 0.9, where 1 is the maximum). In short, it runs like this:
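Cell-free recombinant enzyme assay with a fluorogenic substrate; fluorescence intensity read 1 hour after dosing. Loss of signal relative to acetonitrile negative control indicates inhibition. Primary screen run in duplicate at 10 uM, actives then tested in concentration series.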

The target in assay [18] is human CYP2D6, CYP2D6 (gene 1565) (UniProt P10635). In words: NVS_ADME_hCYP2D6: NovaScreen (NVS) CYP450-related Enzyme Activity (ADME) Assay for human CYP2D6 (AID 2283107; active = hit-call score of the fitted dose curve at least 0.9, where 1 is the maximum). In short, it runs like this: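 Fluorescence readout of recombinant CYP2D6 (insect-cell derived) activity after 1 h incubation with test chemical. Acetonitrile served as baseline, loss-of-signal direction. Single-concentration duplicate screening at 10 uM preceded concentration-response retesting.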
human CYP2D6, CYP2D6 (gene 1565), sequence (P10635 whole entry, looked up): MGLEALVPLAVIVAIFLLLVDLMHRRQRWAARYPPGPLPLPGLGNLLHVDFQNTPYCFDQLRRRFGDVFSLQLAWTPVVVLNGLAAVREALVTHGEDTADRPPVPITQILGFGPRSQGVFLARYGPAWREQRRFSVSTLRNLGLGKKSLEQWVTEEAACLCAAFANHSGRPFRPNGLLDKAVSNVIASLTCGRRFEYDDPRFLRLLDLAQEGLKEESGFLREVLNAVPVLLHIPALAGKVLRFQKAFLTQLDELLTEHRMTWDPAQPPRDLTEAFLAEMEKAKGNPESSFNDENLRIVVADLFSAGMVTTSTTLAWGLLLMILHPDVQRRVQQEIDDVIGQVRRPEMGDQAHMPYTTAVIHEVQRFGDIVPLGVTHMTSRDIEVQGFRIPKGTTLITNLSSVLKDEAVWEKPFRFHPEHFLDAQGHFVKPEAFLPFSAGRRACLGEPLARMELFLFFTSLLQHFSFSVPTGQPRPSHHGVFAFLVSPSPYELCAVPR

Tumor necrosis factor (Homo sapiens), sequence (P01375 whole entry, looked up): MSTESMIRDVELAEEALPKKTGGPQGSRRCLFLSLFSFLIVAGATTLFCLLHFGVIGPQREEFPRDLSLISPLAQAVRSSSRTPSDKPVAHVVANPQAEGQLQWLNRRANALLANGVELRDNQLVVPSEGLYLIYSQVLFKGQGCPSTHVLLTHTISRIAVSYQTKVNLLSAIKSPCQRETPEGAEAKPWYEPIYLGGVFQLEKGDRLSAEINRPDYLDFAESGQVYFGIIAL
E-selectin (Homo sapiens), sequence (P16581 whole entry, looked up): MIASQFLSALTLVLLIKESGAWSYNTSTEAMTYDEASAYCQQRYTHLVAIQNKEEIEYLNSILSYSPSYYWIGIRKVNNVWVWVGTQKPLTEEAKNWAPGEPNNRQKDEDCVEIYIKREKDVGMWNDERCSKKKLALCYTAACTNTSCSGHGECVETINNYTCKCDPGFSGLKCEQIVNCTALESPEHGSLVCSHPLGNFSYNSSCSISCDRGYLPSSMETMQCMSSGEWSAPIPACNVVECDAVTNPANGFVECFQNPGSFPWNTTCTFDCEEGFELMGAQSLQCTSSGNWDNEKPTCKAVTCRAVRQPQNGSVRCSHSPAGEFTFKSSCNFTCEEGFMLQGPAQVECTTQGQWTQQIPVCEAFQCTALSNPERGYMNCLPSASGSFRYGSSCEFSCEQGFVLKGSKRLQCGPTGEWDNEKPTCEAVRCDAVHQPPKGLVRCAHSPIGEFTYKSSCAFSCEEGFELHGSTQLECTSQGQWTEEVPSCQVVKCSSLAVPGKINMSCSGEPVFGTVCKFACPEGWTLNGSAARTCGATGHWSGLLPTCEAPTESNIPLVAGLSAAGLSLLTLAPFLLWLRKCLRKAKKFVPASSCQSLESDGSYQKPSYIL
human CYP2A6, CYP2A6 (gene 1548), sequence (P11509 whole entry, looked up): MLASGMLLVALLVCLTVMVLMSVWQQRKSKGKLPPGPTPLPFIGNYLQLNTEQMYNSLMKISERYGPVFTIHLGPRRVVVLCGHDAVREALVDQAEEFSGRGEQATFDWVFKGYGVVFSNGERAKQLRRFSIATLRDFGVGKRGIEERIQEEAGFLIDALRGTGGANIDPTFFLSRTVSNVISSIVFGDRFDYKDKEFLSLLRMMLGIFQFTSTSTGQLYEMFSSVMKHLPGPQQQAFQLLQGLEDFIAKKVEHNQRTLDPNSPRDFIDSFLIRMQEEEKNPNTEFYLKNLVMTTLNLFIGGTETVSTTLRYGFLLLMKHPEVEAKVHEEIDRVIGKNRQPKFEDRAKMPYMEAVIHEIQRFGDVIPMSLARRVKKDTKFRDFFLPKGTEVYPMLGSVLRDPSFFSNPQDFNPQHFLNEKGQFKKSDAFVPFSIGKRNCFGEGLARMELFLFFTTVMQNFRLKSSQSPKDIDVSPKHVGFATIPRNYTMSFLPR
human CYP2B6, CYP2B6 (gene 1555), sequence (P20813 whole entry, looked up): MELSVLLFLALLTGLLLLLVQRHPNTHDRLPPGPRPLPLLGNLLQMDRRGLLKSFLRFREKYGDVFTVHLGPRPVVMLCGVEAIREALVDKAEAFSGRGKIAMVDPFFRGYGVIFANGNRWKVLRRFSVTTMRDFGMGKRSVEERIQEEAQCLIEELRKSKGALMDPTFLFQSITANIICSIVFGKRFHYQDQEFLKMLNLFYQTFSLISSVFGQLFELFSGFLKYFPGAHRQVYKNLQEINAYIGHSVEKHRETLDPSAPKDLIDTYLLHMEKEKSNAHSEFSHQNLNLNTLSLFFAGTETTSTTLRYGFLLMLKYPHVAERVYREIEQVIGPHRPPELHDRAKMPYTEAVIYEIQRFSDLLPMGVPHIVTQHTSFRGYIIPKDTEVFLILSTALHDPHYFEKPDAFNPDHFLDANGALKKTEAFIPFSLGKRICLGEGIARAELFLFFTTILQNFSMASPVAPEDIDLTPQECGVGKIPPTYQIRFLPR

Take `CCC(C)c1ccc(O)cc1` (stereo not given): in assay [1], the AC50 (commonly the midpoint of the concentration-response curve, whichever way the signal moves) was 4.17 µM (active). Also, the outcome in [2], in assay [3], in assay [4], in assay [5], in assay [6] and in [7] was inactive. Further, the outcome in assay [8], in assay [9], in assay [10], in [11], in [12] and in assay [13] was inactive.
`CCCCCCCCCCCCCN1CC(C)OC(C)C1` (stereo not given): the result in assay [1], in assay [2], in assay [14], in assay [3], in [4] and in assay [5] was inactive. Further, the result in [6], in assay [7], in assay [8], in [9], in assay [10] and in [11] was inactive. The outcome in [12] and in [13] was inactive.
Turning to `ClC1=C(Cl)C2(Cl)C3C(Cl)C=CC3C1(Cl)C2(Cl)Cl` (stereo not given), the outcome in assay [1] was inactive. Also, the AC50 is 32.2 µM (active) in [2]; 33.7 µM (active) in assay [3]; 32.6 µM (active) in assay [4]; 25.7 µM (active) in assay [5]; 31.8 µM (active) in [6]; 31.6 µM (active) in [7]. Also, the half-maximal activity concentration (AC50) is 31.1 µM (active) in assay [8]; 36.8 µM (active) in [9]; 13 µM (active) in [10]; 27.9 µM (active) in [11]; 10.9 µM (active) in assay [12]; 31.7 µM (active) in [13].
On to `Nc1ccc([N+](=O)[O-])cc1`, for which the outcome in [1], in assay [2], in [3], in assay [4], in [5] and in assay [6] was inactive. Also, the result in assay [7], in [8], in assay [9], in assay [10], in assay [11] and in assay [12] was inactive. Moreover, in assay [13], the outcome was inactive. Further, the AC50 in assay [15] was 8.46 µM (active).
As for `OCCCBr`, the result in [1], in assay [2], in assay [3], in assay [4], in assay [5] and in assay [6] was inactive. Moreover, the result in [7], in [8], in assay [9], in assay [10], in [11] and in assay [12] was inactive. Besides, the outcome in assay [13] was inactive.
For the compound `CCOC(=O)[C@]1(c2ccccc2)Oc2ccccc2[C@@H]1N`, the outcome in [1], in [2], in assay [14], in assay [3], in assay [5] and in assay [6] was inactive. For the same compound, the result in [8], in [9], in [11], in assay [13], in assay [15] and in assay [16] was inactive. The AC50 in assay [4] was 36.2 µM (active); in assay [7], 30.1 µM (active); in assay [10] it was 24.3 µM (active); in assay [12], 31.3 µM (active); in assay [17], 0.269 µM (active); in [18], 1.3 µM (active).
On to `O=C(Nc1ccccc1)c1ccccc1I`, for which the outcome in assay [1], in assay [2], in assay [3], in assay [4], in assay [5] and in assay [6] was inactive. For the same compound, the outcome in assay [7], in [8], in [9], in assay [10], in assay [11] and in assay [12] was inactive. For the same compound, the outcome in assay [13] and in assay [16] was inactive.
On to `O=C(Oc1ccc(Br)cc1)N1CCN2CCC1CC2`, for which the result in assay [1], in assay [2], in assay [3], in [4], in assay [5] and in assay [6] was inactive. Besides, the result in assay [7], in assay [8], in assay [9], in assay [10], in assay [11] and in [12] was inactive. Further, the result in assay [13] was inactive.
For the compound `Clc1ccc(C(c2ccc(Cl)cc2)C(Cl)(Cl)Cl)cc1`, the result in assay [1] was inactive. The AC50 was 38.7 µM (active) in [2]; 24.8 µM (active) in assay [14]; 28.7 µM (active) in assay [3]; 23.2 µM (active) in assay [5]; 25.5 µM (active) in [6]; 30 µM (active) in assay [7]. Further, the half-maximal activity concentration (AC50) is 38.2 µM (active) in assay [8]; 35.1 µM (active) in [9]; 15.5 µM (active) in assay [10]; 17 µM (active) in [11]; 12.7 µM (active) in [12]; 21.6 µM (active) in assay [13].
